This is a sample that favours compounds with a hit; in the whole collection about 6.7% have one here.
C diff HTS: blocks growth of Clostridium difficile; actives 0.25% (n = 86,000); growth activity, negative = inhibition, % at 16 µg/mL (by protocol); Clostridium difficile clinical isolate growth, OD600, 24 h; active compounds read low;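 active = mean growth activity at or below -80% and every replicate also at or below -80%; inconclusive = mean at or below -80% but some replicate above -80%; inactive = mean growth activity above -80%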
Pf Dd2 inh: blocks growth of Plasmodium falciparum Dd2 parasites; actives 2.3% (n = 94,000); activity change, % at 10 µM; AID 1159554; P. falciparum Dd2 growth, SYBR Green, 72 h; active compounds read low; in the data active = activity change below about -80%; inconclusive = no clear call, values can overlap the other calls
T cruzi growth-1: blocks T. cruzi growth in NIH3T3 culture | inhibition, % at 8.34 µM | T. cruzi beta-gal in NIH3T3, GalScreen luminescence, 90 h | actives 5.9% (n = 77,000);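 active = mean inhibition above about 93%, with at least 55% of replicates each passing it, limit read from the data, passing the limit was not always enough; inconclusive = only one of those two conditions holds; inactive = neither condition holds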
T cruzi growth-2: inhibitors of T. cruzi proliferation. actives 72% (n = 5,600). T. cruzi beta-gal in NIH3T3, GalScreen luminescence, 90 h. AID 651739. inhibition, % at 8.35 µM. shares compounds with T cruzi growth-1;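 active = mean replicate inhibition above about 95% and at least 55% of replicates individually reaching it, limit read from the data; inconclusive = only one of the two criteria is met; inactive = neither criterion is met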
T cruzi growth-3: Trypanosoma cruzi proliferation inhibition; shares compounds with T cruzi growth-1; T. cruzi beta-gal in NIH3T3, GalScreen luminescence, 90 h; inhibition, % at 2.09 µM; actives 21% (n = 5,600); AID 651740;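 active = mean inhibition above about 95%, with at least 55% of replicates also reaching it, limit read from the data; inconclusive = meets just one of the two conditions; inactive = meets neither condition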
3T3 cytotox: kills mouse NIH/3T3 fibroblasts | shares compounds with T cruzi growth-1 | NIH/3T3 viability, CellTiter-Glo ATP luminescence, 90 h | cytotoxicity (signal decrease), % at 8.35 µM | actives 14% (n = 5,600) | AID 651742;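 active = mean signal decrease across replicates above about 35% based on untreated-well scatter, with enough replicates individually passing, limit read from the data; inconclusive = no rule stated though some were filed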
NIH3T3 tox 2: cytotoxicity in mouse NIH/3T3 fibroblasts; AID 651744; NIH/3T3 viability, CellTiter-Glo ATP luminescence, 90 h; actives 56% (n = 5,600); inhibition, % at 24.9 µM; shares compounds with T cruzi growth-1;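 active = mean loss of cell viability signal at or above a set limit, and enough replicates individually reaching it; inconclusive = meets only the mean limit or only the replicate share; inactive = meets neither condition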
Numbers stand for hits.

What do the screens show for `COc1cccc(S(=O)(=O)N2CCC3(CC2)CN(C(=O)Nc2cccc(F)c2)[C@@H](CO)c2[nH]c4cc(OC)ccc4c23)c1`?
C diff HTS: inactive; Pf Dd2 inh: inactive

How did Cc1cc(C(=O)Nc2cccc3c2O[C@@H](CN(C)S(=O)(=O)c2cn(C)cn2)[C@H](C)CN([C@@H](C)CO)C3=O)n(C)n1 do in these assays?
Pf Dd2 inh: inactive; T cruzi growth-1: inactive

How did COc1cccc(-c2ccc3n(c2=O)C[C@@H]2[C@@H](CO)[C@H](C(=O)N(C)C)N(CC4CC4)[C@H]32)c1 do in these assays?
C diff HTS: inactive; Pf Dd2 inh: inactive; T cruzi growth-1: 104; T cruzi growth-2: 107; T cruzi growth-3: inactive; 3T3 cytotox: inactive; NIH3T3 tox 2: inconclusive

How did CC(C)CC#Cc1ccc2c(c1)O[C@H](CN(C)C(=O)Cc1cccnc1)[C@@H](C)CN([C@H](C)CO)S2(=O)=O do in these assays?
C diff HTS: inactive; Pf Dd2 inh: inactive

How did OC[C@@H]1[C@@H](c2ccc(C#CC3(O)CCCC3)cc2)[C@@H]2CN(Cc3ccccc3F)CCCCN12 do in these assays?
C diff HTS: inactive; Pf Dd2 inh: inactive; T cruzi growth-1: inactive

Results for Cc1ccc(S(=O)(=O)Nc2ccc3c(c2)C(=O)N([C@@H](C)CO)C[C@H](C)[C@H](CN(C)C(=O)Nc2cccc4ccccc24)OCCCC[C@H](C)O3)cc1 ?
C diff HTS: inactive; Pf Dd2 inh: inconclusive; T cruzi growth-1: 105; T cruzi growth-2: 106; T cruzi growth-3: inactive; 3T3 cytotox: inactive; NIH3T3 tox 2: inactive

What do the screens show for `C[C@H](CO)N1C[C@H](C)[C@@H](CN(C)Cc2ccc(C(F)(F)F)cc2)Oc2c(NC(=O)Nc3ccc(C(F)(F)F)cc3)cccc2C1=O`?
C diff HTS: inactive; Pf Dd2 inh: inactive; T cruzi growth-1: inactive

How did COc1ccc(NC(=O)Nc2ccc3c(c2)C(=O)N([C@H](C)CO)C[C@H](C)[C@H](CN(C)CC2CCCCC2)OCCCC[C@H](C)O3)cc1 do in these assays?
C diff HTS: inactive; Pf Dd2 inh: inconclusive; T cruzi growth-1: inactive

How did COCC(=O)N1CCCCN2[C@H](CO)[C@@H](c3ccc(C#Cc4ccc(OC)cc4)cc3)[C@H]2C1 do in these assays?
C diff HTS: inactive; Pf Dd2 inh: inactive; T cruzi growth-1: inactive

How did CO[C@@H]1CN(C)C(=O)c2cc(NC(=O)C3CCOCC3)ccc2OC[C@@H](C)N(CC2CCOCC2)C[C@H]1C do in these assays?
T cruzi growth-1: inactive

What do the screens show for `C[C@@H]1CN([C@@H](C)CO)C(=O)c2cc(NC(=O)Cc3cn(C)c4ccccc34)ccc2O[C@H]1CN(C)Cc1ccc(C(F)(F)F)cc1`?
C diff HTS: inactive; Pf Dd2 inh: inactive; T cruzi growth-1: 112.8; T cruzi growth-2: 105.1; T cruzi growth-3: inactive; 3T3 cytotox: inactive; NIH3T3 tox 2: inconclusive

How did CO[C@H]1CN(C)C(=O)c2ccc(NC(=O)NC(C)C)cc2OC[C@H](C)N(Cc2ccccc2)C[C@H]1C do in these assays?
Pf Dd2 inh: inactive; T cruzi growth-1: inactive

Results for CCS(=O)(=O)N1CCCCN2[C@@H](CO)[C@@H](c3ccc(-c4ccccc4C)cc3)[C@@H]2C1 ?
C diff HTS: inactive; Pf Dd2 inh: inactive; T cruzi growth-1: inconclusive; T cruzi growth-2: 97; T cruzi growth-3: inactive; 3T3 cytotox: inconclusive; NIH3T3 tox 2: 79

Results for CCCNC(=O)N1CC2(C1)CN(C(=O)CC)[C@H](CO)c1[nH]c3cc(OC)ccc3c12 ?
C diff HTS: inactive; Pf Dd2 inh: inactive

Results for COc1ccc(-c2ccc3c(c2)[C@@H]2[C@@H](CCN2C(=O)c2cnccn2)[C@H](CO)N3)cc1 ?
C diff HTS: inactive; Pf Dd2 inh: inactive; T cruzi growth-1: inconclusive; T cruzi growth-2: 112; T cruzi growth-3: inactive; 3T3 cytotox: inactive; NIH3T3 tox 2: inactive

How did COc1cccc(NC(=O)N[C@@H]2CC[C@H](CC(=O)N3CCCCC3)O[C@@H]2CO)c1 do in these assays?
Pf Dd2 inh: inactive; T cruzi growth-1: inactive

Results for C[C@@H]1CN([C@H](C)CO)C(=O)c2cc(NC(=O)Nc3cccc4ccccc34)ccc2O[C@@H](C)CCCCO[C@@H]1CN(C)Cc1ccc(C(=O)O)cc1 ?
C diff HTS: inactive; Pf Dd2 inh: inactive; T cruzi growth-1: inactive

How did C/C=C/c1cnc2c(c1)C(=O)N([C@@H](C)CO)C[C@H](C)[C@@H](CN(C)Cc1ccc(F)cc1)O2 do in these assays?
C diff HTS: inactive; Pf Dd2 inh: inactive; T cruzi growth-1: inactive

Results for C[C@@H]1CN([C@@H](C)CO)S(=O)(=O)c2ccc(Br)cc2O[C@@H]1CN(C)Cc1cccnc1 ?
C diff HTS: inactive; Pf Dd2 inh: inactive; T cruzi growth-1: 112.2; T cruzi growth-2: 107.0; T cruzi growth-3: inactive; 3T3 cytotox: inactive; NIH3T3 tox 2: inactive

Results for C[C@H]1CN([C@@H](C)CO)C(=O)Cc2cc(NC(=O)CCCN(C)C)ccc2O[C@@H]1CN(C)C(=O)Nc1ccc2c(c1)OCO2 ?
C diff HTS: inactive; Pf Dd2 inh: inactive; T cruzi growth-1: inconclusive; T cruzi growth-2: inactive; T cruzi growth-3: inactive; 3T3 cytotox: inactive; NIH3T3 tox 2: inactive

Results for CCCNC(=O)N(C)C[C@@H]1Oc2ncc(-c3ccccc3)cc2C(=O)N([C@@H](C)CO)C[C@@H]1C ?
C diff HTS: inactive; Pf Dd2 inh: inactive; T cruzi growth-1: inactive

What do the screens show for `C[C@H]1CCCCO[C@H](CN(C)C(=O)Nc2cccc3ccccc23)[C@@H](C)CN([C@@H](C)CO)C(=O)c2cc(NC(=O)Nc3ccccc3)ccc2O1`?
C diff HTS: inactive; Pf Dd2 inh: inactive; T cruzi growth-1: inconclusive; T cruzi growth-2: 106; T cruzi growth-3: 113; 3T3 cytotox: inactive; NIH3T3 tox 2: inactive

Results for Cc1cccc(S(=O)(=O)N2CCCCN3[C@H](CO)[C@H](c4ccc(C#C[C@H](C)O)cc4)[C@@H]3C2)c1 ?
C diff HTS: inactive; Pf Dd2 inh: inactive; T cruzi growth-1: inactive

How did COc1ccc(NC(=O)Nc2ccc3c(c2)C(=O)N([C@H](C)CO)C[C@H](C)[C@H](CN(C)C(=O)NC(C)C)OCCCC[C@@H](C)O3)cc1 do in these assays?
C diff HTS: inactive; Pf Dd2 inh: inactive; T cruzi growth-1: inactive

What do the screens show for `COCC(=O)N1CC2(C1)CN(Cc1cccc(OC)c1)[C@@H](CO)c1[nH]c3cc(OC)ccc3c12`?
C diff HTS: inactive; Pf Dd2 inh: inconclusive

How did C[C@H]1CCCCO[C@H](CN(C)S(=O)(=O)c2ccccc2)[C@@H](C)CN([C@@H](C)CO)C(=O)c2cc(NC(=O)Nc3ccc(C(F)(F)F)cc3)ccc2O1 do in these assays?
C diff HTS: inactive; Pf Dd2 inh: inactive; T cruzi growth-1: inconclusive; T cruzi growth-2: 109; T cruzi growth-3: 117; 3T3 cytotox: inactive; NIH3T3 tox 2: inactive
